The panel holds about 83,000 compounds, 20% with a hit somewhere; the sample as a whole holds those more often.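 Negative percent growth values reflect cell death: -40 means 40% of the cells present at the start died, and -100 means all died.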 A number with no mark means an inactive call. Calls of active or inactive are those of the source. The calls were made as follows: active = growth percent below 10; inactive = the rest.
Assays:
Test in all cases: NCI-60 one-dose screen, 48 h (100 = growth as untreated, 0 = no growth, -100 = all killed)
Conditions in all cases: 10 µM unless noted
EKVX NSCLC = test system: EKVX NSCLC
SN12C renal = test system: SN12C renal
UO-31 renal = test system: UO-31 renal
TK-10 renal = test system: TK-10 renal
ACHN renal = test system: ACHN renal
CAKI-1 renal = test system: CAKI-1 renal
A498 renal = test system: A498 renal
CCRF-CEM leukemia = test system: CCRF-CEM leukemia
MOLT-4 leukemia = test system: MOLT-4 leukemia
SR leukemia = test system: SR leukemia

SMILES	growth (EKVX NSCLC)	growth (SN12C renal)	growth (UO-31 renal)	growth (TK-10 renal)	growth (ACHN renal)	growth (CAKI-1 renal)	growth (A498 renal)	growth (CCRF-CEM leukemia)	growth (MOLT-4 leukemia)	growth (SR leukemia)
CCn1c(Cc2ccccc2Nc2c(Cl)cccc2Cl)nnc1SCC(=O)NN1C(=O)/C(=C/c2cccc(OC)c2OC)SC1=S	93.2%	95%	77.3%	108%	96.9%	94.1%	103%	96.6%	95.8%	102%
COc1ccc(S(=O)(=O)N(Cc2ccc3c(n2)C=CC(C)(C)O3)C2CCC2)cc1OC	-22.5% (active)	6.9% (active)	-10.2% (active)	-8.7% (active)	13.4%	-28.2% (active)	-25.4% (active)	-19% (active)	-14.3% (active)	-40% (active)
O=C(c1nc2ccccc2[nH]1)C1C(c2cccc([N+](=O)[O-])c2)C2CC3CCCCC3N2[C@@]12C(=O)Nc1cc(Cl)ccc12 (some centres not stated)	31.3%	33.2%	-19.5% (active)	46.9%	21.2%	12.2%	-1.86% (active)	25.5%	8.76% (active)	6.09% (active)
COc1ccc(C2=Nn3c(NN)nnc3SC2)cc1	118%	101%	84.5%	97.5%	103%	89.7%	84.6%	95.1%	83%	75.8%
O=Cc1c(OCc2cnnn2CC(=O)Nc2ccc(Br)cc2)ccc2ccccc12	82.1%	92.9%	66.3%	93.7%	80.1%	93.9%	74.4%	97.4%	93.7%	95.9%
O=C1CCC(N2C(=O)c3cccc(NCCCCCCOc4ccc(Nc5nccc(Nc6ccccc6)n5)cc4)c3C2=O)C(=O)N1 (configuration not stated)	77.3%	79%	77.8%	108%	74.8%	63.8%	74.6%	66.1%	55.2%	68.5%
Nc1ccc(-c2ccc(-c3ccccc3N)c3[nH]c4ccccc4c23)cc1	34.9%	32.7%	22.5%	23.8%	32.1%	25.4%	20.6%	13%	22%	19.6%
Cc1sc2ncn(CC(=O)Nc3ccc(S(N)(=O)=O)cc3)c(=O)c2c1C	95.8%	98.6%	73.1%	109%	103%	95.4%	100%	105%	102%	117%
O=C1/C(=C/c2ccc(O)cc2)COc2ccc(O)cc21	106%	96.7%	87.5%	115%	96.5%	103%	103%	76.7%	93.7%	33%
NC1C(N)C(N)C1N (configuration not stated)	121%	96.8%	77.9%	99.1%	96.8%	101%	116%	85.1%	83.7%	86.8%
COc1ccc(C2=NN(/C=C3\SC(=O)NC3=Nc3ccc(F)cc3)C(c3ccc(F)cc3)C2)cc1 (configuration not stated)	82.2%	98.3%	73.4%	87.9%	93.7%	89.1%	93.8%	102%	98.4%	106%
COc1ccc(/C=C/C(=O)c2ccc(Nc3nc(NCCO)nc(Nc4ccc(Cl)cc4)n3)cc2)cc1	66.6%	86.6%	70.8%	96.2%	67.7%	81.4%	69.2%	48.8%	46.3%	38.4%
COc1cc2nc(-c3cccc4cccnc34)nc(NC3CCN(Cc4ccccc4)CC3)c2cc1OC	-66.2% (active)	-82.4% (active)	-83% (active)	-88.7% (active)	-94.5% (active)	-88.3% (active)	-72.2% (active)	-30.1% (active)	-32.4% (active)	-7.18% (active)
O=C(Cn1cc(COc2ncnc3c2cnn3-c2ccccc2)nn1)Nc1ccccn1	86.2%	94.6%	62.7%	115%	91.1%	86.6%	78.7%	96.7%	89.9%	101%
CC(=O)c1ccc(NC(=O)Nc2ccc(S(=O)(=O)Nc3ccc(Cl)nn3)cc2)cc1	99%	97.9%	78.5%	119%	103%	93%	84%	116%	104%	117%
O=S1(=O)N(Cc2ccccc2)[C@@H](Cc2ccccc2)[C@H](O)[C@H](O)[C@H](Cc2ccccc2)N1Cc1ccccc1	-1.3% (active)	5.15% (active)	0% (active)	60.4%	-7.05% (active)	-19.1% (active)	18.5%	7.73% (active)	5.65% (active)	4.45% (active)
COC(=O)C1(C)CCC[C@]2(C)[C@H]3C[C@H]4C(C(C)C)=C[C@]3(CC[C@@H]12)[C@H]1[C@@H]4[C@@H](OCC#CCN2CCOCC2)CC[C@@H]1OCC#CCN1CCOCC1 (some centres not stated)	67.2%	81.1%	72.9%	98%	92.3%	80%	101%	72%	70%	88.3%
Oc1[nH]c2ccccc2c1N=Nc1nnc2n1N=C(c1ccccc1)CS2	87.7%	99.1%	100%	94%	94.8%	79.4%	92.9%	96.6%	88%	77.3%
CCOC(=O)c1sc(-c2ccc(OS(=O)(=O)c3cccs3)c(C=O)c2)nc1C	33.6%	1.55% (active)	-4.34% (active)	12.2%	0.377% (active)	2.41% (active)	31.4%	7.57% (active)	-7.85% (active)	3.44% (active)
O=C(CN1C(=O)/C(=C\c2ccc(Cl)cc2)SC1=S)Nc1ncc(Cc2ccc(Cl)cc2)s1	96.5%	104%	80.8%	111%	103%	88.1%	115%	106%	106%	116%
Nc1nc2c(ncn2[C@@H]2O[C@H](CS)[C@@H](O)[C@H]2O)c(=O)[nH]1	95.8%	97.2%	93%	96.3%	99.8%	94.5%	99.9%	100%	99%	101%
O=C(NN1C(=O)CSC1c1ccc(Cl)cc1)c1[nH]c2ccc(F)cc2c1-c1ccccc1 (configuration not stated)	49.3%	44.1%	36.3%	66.9%	43.8%	32.1%	84.3%	34.3%	34.1%	48.9%
N#C/C(=C\c1c(-c2ccccc2)[nH]c2ccccc12)C(=O)c1ccccc1	68.5%	54.4%	37.5%	74.5%	65.9%	42.4%	57.9%	–	38.9%	52.3%
O=C(Nc1ccc(N2CCNCC2)cn1)c1[nH]ncc1Nc1ncnc2sccc12	65.8%	66.9%	76.1%	87.1%	60.2%	54.1%	80.7%	5.54% (active)	2.22% (active)	-5.97% (active)
CC(=O)O[C@@H]1/C=C/C(=O)N[C@@H](C)CCC/C=C/[C@@H]2CCC[C@H]21	116%	102%	93.7%	112%	112%	98.9%	121%	–	93.6%	87.4%
O=C1C(=O)c2c(ccc3ccccc23)-c2ccccc21	100%	-38.6% (active)	-32.4% (active)	14.7%	1.97% (active)	-17% (active)	108%	–	-31.3% (active)	5.07% (active)
COc1ccc(-c2c(-c3ccc(OC)c(O)c3)cnc3ncnn23)cc1	98.1%	105%	94.1%	98%	105%	95.1%	91.9%	102%	100%	109%

Reference: PubChem BioAssay (NCI)
